Key:
Test in all cases: DAPPL (digital affinity profiling via proximity ligation, sequencing); 10 mM Tris-HCl pH 7.5, 50 mM NaCl, 1 mM DTT, 4% glycerol, room temperature, 30 min; GST-TFs on glutathione beads, 16-mer random dsDNA library, 0.1% formaldehyde crosslink after washing; high values mean tight binding
FEV = target: T1, FEV (Homo sapiens, UniProt Q99581 1-238); conditions: protein: recombinant; tags: N-terminal GST; dsDNA, one strand shown
T1 sequence: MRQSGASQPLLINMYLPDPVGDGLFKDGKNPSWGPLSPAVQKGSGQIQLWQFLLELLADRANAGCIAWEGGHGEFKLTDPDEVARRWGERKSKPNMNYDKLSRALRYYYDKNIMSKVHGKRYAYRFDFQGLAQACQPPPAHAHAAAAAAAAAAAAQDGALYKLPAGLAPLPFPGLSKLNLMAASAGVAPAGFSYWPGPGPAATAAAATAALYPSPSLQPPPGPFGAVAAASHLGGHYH
Outline: (§1)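 Pools were built from human transcription factors expressed in yeast as GST fusions, captured on glutathione beads and DNA-barcoded, along with a tag-only sample. Incubation with 200 nmole of a 16-mer random double-stranded DNA library lasted 30 min at room temperature in Tris/NaCl/DTT/glycerol buffer, and was followed by washing, 0.1% formaldehyde crosslinking, proximity ligation, PCR amplification and Illumina NextSeq500 sequencing. Binding signal is the quotient of each hexamer's read frequency for a factor and its frequency for the tag-only sample.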

ETV5 = ETV5 (Homo sapiens, UniProt P41161 1-510); conditions: protein: recombinant; tags: N-terminal GST; dsDNA, one strand shown
Sequence of ETV5 (P41161 whole entry): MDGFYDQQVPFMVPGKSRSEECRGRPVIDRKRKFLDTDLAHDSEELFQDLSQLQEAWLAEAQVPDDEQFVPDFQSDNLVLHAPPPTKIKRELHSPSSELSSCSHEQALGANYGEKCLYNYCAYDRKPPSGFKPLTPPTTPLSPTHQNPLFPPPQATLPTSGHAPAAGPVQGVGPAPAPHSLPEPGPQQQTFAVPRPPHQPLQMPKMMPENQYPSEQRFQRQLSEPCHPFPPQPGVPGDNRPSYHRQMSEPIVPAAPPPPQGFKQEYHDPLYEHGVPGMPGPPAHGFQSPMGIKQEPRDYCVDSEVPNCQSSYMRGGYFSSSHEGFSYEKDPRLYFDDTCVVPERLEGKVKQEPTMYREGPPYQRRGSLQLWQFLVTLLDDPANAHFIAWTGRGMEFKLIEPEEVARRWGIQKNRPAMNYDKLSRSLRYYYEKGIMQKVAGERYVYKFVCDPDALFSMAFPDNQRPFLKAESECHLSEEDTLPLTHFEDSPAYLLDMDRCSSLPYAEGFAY
Outline: as §1

HSF1 = HSF1 (Homo sapiens, UniProt Q00613 1-529); conditions: protein: recombinant; tags: N-terminal GST; chain copies: 3; dsDNA, one strand shown
Sequence of HSF1 (Q00613 whole entry): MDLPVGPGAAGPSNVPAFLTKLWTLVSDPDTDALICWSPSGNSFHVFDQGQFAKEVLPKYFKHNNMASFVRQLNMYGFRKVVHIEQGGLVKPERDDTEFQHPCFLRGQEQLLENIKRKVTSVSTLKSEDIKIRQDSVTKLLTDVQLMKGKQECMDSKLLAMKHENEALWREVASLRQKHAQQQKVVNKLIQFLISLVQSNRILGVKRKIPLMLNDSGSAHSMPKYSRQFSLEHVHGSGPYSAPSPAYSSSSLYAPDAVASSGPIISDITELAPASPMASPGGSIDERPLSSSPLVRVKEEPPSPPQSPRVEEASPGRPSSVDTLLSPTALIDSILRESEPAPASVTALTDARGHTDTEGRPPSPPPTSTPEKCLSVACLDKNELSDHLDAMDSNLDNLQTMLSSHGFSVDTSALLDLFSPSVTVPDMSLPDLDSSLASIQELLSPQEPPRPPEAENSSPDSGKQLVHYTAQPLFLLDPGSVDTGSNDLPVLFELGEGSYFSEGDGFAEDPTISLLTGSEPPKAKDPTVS
Outline: as §1

SPIC = target: T2, SPIC (Homo sapiens, UniProt Q8N5J4 1-248); conditions: protein: recombinant; tags: N-terminal GST; dsDNA, one strand shown
T2 sequence: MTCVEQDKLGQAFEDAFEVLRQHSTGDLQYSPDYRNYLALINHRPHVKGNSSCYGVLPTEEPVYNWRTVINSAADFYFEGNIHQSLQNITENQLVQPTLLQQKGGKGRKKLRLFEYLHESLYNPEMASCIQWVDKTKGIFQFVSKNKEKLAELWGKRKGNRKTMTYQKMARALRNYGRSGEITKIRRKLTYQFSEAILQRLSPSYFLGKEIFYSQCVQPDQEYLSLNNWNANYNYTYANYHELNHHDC
Outline: as §1

ELF4 = ELF4 (Homo sapiens, UniProt Q99607 1-663); conditions: protein: recombinant; tags: N-terminal GST; dsDNA, one strand shown
Sequence of ELF4 (Q99607 whole entry): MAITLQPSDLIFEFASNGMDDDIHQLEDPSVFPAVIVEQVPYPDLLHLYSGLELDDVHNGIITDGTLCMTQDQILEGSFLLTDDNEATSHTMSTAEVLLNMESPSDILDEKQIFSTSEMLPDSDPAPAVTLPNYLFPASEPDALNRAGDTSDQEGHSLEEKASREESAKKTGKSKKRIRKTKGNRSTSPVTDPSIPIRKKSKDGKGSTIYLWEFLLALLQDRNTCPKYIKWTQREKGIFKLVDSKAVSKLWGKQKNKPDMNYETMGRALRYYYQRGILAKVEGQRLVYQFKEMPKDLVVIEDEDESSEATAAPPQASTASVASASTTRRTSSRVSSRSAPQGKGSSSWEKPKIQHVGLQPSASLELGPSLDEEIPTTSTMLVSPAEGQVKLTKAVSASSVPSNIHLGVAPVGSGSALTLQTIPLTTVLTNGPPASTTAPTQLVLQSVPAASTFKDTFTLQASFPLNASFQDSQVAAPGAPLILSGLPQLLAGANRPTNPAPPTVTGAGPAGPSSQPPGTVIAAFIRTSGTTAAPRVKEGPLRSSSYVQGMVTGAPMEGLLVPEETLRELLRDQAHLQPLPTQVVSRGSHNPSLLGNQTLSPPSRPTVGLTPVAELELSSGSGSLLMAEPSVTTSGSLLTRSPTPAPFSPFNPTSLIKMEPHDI
Outline: as §1

ELK4 = target: T3, ELK4 (Homo sapiens, UniProt P28324-2 1-405); conditions: protein: recombinant; tags: N-terminal GST; dsDNA, one strand shown
T3 sequence: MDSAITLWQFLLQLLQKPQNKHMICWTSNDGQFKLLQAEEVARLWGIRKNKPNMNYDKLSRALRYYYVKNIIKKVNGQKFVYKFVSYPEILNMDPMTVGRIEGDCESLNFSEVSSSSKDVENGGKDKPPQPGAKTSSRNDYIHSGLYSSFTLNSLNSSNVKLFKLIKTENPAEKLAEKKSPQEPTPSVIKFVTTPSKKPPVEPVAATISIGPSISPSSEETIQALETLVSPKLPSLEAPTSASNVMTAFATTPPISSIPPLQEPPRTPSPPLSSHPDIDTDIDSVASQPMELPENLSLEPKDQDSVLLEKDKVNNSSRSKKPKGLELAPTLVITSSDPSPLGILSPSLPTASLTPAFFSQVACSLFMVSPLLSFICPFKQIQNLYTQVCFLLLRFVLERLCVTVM
Outline: as §1

ETV2 = target: T4, ETV2 (Homo sapiens, UniProt O00321 1-342); conditions: protein: recombinant; tags: N-terminal GST; dsDNA, one strand shown
T4 sequence: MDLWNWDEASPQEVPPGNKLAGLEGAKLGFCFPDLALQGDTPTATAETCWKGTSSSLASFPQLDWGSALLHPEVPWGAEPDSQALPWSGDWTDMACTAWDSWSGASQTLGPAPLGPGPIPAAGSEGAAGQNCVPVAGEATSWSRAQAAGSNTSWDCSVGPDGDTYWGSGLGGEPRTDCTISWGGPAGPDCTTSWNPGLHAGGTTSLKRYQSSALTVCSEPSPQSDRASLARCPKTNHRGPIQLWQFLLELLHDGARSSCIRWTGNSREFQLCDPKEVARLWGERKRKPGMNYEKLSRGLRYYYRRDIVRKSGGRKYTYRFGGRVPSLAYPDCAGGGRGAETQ
Outline: as §1

ELF3 = target: T5, ELF3 (Homo sapiens, UniProt P78545 1-371); conditions: protein: recombinant; tags: N-terminal GST; dsDNA, one strand shown
T5 sequence: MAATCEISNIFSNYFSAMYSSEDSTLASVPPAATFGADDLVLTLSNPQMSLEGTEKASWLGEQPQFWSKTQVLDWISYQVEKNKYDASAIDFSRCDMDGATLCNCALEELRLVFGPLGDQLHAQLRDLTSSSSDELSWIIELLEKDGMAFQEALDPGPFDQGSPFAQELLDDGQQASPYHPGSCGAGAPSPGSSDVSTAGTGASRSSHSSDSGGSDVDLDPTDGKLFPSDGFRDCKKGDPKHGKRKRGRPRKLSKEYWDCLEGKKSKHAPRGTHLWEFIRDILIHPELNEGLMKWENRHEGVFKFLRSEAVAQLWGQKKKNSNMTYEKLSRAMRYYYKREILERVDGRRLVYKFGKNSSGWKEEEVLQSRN
Outline: as §1

CRX = CRX (Homo sapiens, UniProt O43186 1-299); conditions: protein: recombinant; tags: N-terminal GST; dsDNA, one strand shown
Sequence of CRX (O43186 whole entry): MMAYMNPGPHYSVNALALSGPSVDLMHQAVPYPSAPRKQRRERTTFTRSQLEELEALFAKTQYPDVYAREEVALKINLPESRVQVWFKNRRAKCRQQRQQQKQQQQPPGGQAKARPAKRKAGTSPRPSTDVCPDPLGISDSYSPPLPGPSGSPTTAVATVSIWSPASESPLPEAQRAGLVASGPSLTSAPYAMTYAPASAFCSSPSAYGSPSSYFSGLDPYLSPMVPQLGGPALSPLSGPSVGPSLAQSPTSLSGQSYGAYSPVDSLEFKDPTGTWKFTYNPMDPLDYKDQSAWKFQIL
Outline: as §1

ETV1 = ETV1 (Homo sapiens, UniProt P50549 1-477); conditions: protein: recombinant; tags: N-terminal GST; dsDNA, one strand shown
Sequence of ETV1 (P50549 whole entry): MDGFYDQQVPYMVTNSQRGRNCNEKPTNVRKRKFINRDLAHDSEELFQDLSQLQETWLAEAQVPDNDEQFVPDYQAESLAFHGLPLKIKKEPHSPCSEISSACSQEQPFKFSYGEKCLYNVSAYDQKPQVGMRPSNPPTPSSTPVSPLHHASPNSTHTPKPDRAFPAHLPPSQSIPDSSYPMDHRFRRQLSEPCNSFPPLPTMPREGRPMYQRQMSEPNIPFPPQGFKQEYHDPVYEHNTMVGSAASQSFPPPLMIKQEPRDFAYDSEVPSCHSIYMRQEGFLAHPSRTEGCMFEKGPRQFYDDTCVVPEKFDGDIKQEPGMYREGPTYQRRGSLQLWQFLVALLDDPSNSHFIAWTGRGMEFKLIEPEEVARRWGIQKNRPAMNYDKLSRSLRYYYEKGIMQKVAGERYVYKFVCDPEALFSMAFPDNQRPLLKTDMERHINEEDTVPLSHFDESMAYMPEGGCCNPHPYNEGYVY
Outline: as §1

## CTGATG
FEV
  binding signal: 1.62 fold enrichment (6-mer frequency, TF over GST control)
ETV5
  binding signal: 1.65 fold enrichment (6-mer frequency, TF over GST control)
HSF1
  binding signal: 1.33 fold enrichment (6-mer frequency, TF over GST control)
SPIC
  binding signal: 1.79 fold enrichment (6-mer frequency, TF over GST control)
ELF4
  binding signal: 1.79 fold enrichment (6-mer frequency, TF over GST control)
ELK4
  binding signal: 1.83 fold enrichment (6-mer frequency, TF over GST control)
ETV2
  binding signal: 1.7 fold enrichment (6-mer frequency, TF over GST control)
ELF3
  binding signal: 1.65 fold enrichment (6-mer frequency, TF over GST control)
CRX
  binding signal: 1.46 fold enrichment (6-mer frequency, TF over GST control)
ETV1
  binding signal: 1.61 fold enrichment (6-mer frequency, TF over GST control)
